Test results published in paper PMC6451091, “NextPBM: a platform to study cell-specific transcription factor binding and cooperativity”.
The full ranking holds about 3,700 sequences; the median of “z-score” is about 4, and the highest 2% start at about 8.4. The sample holds the highest values, similar sequences and a random draw of the others, so the mix is not that of the screen.

Assays:
[1] = target: PU.1 (IVT) (UniProt P17947 1-270); test: protein-binding microarray (PBM); 20 mM HEPES pH 7.9, 100 mM NaCl, 1 mM DTT, 0.2 mg/mL BSA, 0.02% Triton X-100, 2% milk, 0.4 mg/mL salmon testes DNA; 1 h; temperature not stated; high values mean tight binding; details: dsDNA, one strand shown
Method in brief: (§1)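 Full-length untagged PU.1 was made by coupled human in vitro transcription/translation. It was bound for 1 h to custom double-stranded DNA microarrays carrying 20-bp genomic sites and single-nucleotide variants, 10 probes per site (5 per orientation). The binding buffer was HEPES pH 7.9 with 100 mM NaCl, 2% milk and salmon testes DNA. Bound protein was detected with anti-PU.1 and then a fluorescent secondary antibody. Binding is a z-score from scanned fluorescence after linear-regression normalisation.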

[2] = target: PU.1 (IVT) (UniProt P17947 1-270); test: as above; details: dsDNA, one strand shown; remark: listed apart in the source
Method in brief: as §1

Sequence | binding signal [1] | binding signal [2]
GCCTAGCACTTTAAAGGGAAATACTGTGGGTGCTAGGTCTTGATTCGCTTGACGCTGCTG | 1.36 z-score | 
GCCTAGCACAGAAACAGGAACTGAGGCCAGTGCTAGGTCTTGATTCGCTTGACGCTGCTG |  | 4.78 z-score
GCCTAGCACGAAAACAGGAAGTCCGATAGGTGCTAGGTCTTGATTCGCTTGACGCTGCTG |  | 7.15 z-score
GCCTAGCACTGGGAGAGGAAGTGATGAGCGTGCTAGGTCTTGATTCGCTTGACGCTGCTG | 4.01 z-score | 
GCCTAGCACAAGCAGAGGAAGTGAGATTTGTGCTAGGTCTTGATTCGCTTGACGCTGCTG |  | 3.71 z-score
GCCTAGCACCAAAAAGGGAAGTGGACGCTGTGCTAGGTCTTGATTCGCTTGACGCTGCTG |  | 6.7 z-score
GCCTAGCACATCATCAGGAACTGAAACTGGTGCTAGGTCTTGATTCGCTTGACGCTGCTG |  | 1.18 z-score
GCCTAGCACAAAGAGAGGAAGTCCCAAGAGTGCTAGGTCTTGATTCGCTTGACGCTGCTG | 3.78 z-score | 
GCCTAGCACTCAAGAAGGAAGTGCCAAATGTGCTAGGTCTTGATTCGCTTGACGCTGCTG | 3.31 z-score | 
GCCTAGCACAGAAAAAGGAACTGTGCCCCGTGCTAGGTCTTGATTCGCTTGACGCTGCTG |  | 3.05 z-score
GCCTAGCACAGCAAGAGGAAGTCAAGTACGTGCTAGGTCTTGATTCGCTTGACGCTGCTG | 4.55 z-score | 
GCCTAGCACGAAAAGAGGAAGTGTAACCAGTGCTAGGTCTTGATTCGCTTGACGCTGCTG |  | 8.52 z-score
GCCTAGCACAGAAAGAGGAAGTTCCCGTCGTGCTAGGTCTTGATTCGCTTGACGCTGCTG |  | 8.56 z-score
GCCTAGCACAGAAAGAGGAAGTTATGTGCGTGCTAGGTCTTGATTCGCTTGACGCTGCTG |  | 8.58 z-score
GCCTAGCACAGAAAGAGGAAATGACCTATGTGCTAGGTCTTGATTCGCTTGACGCTGCTG | 5.8 z-score | 
GCCTAGCACAGAAAGAGGAAGAGAAACTTGTGCTAGGTCTTGATTCGCTTGACGCTGCTG | 4.63 z-score | 
GCCTAGCACAGAAAGAGGAAGTCGAGGTGGTGCTAGGTCTTGATTCGCTTGACGCTGCTG |  | 7.74 z-score
GCCTAGCACAGAAAGAGGAAGTCTCTGCCGTGCTAGGTCTTGATTCGCTTGACGCTGCTG |  | 7.37 z-score
GCCTAGCACGAAAAGAGGAAGTCAAACCAGTGCTAGGTCTTGATTCGCTTGACGCTGCTG |  | 8.22 z-score
GCCTAGCACAGAAAGAGGAAGAGCCTCAGGTGCTAGGTCTTGATTCGCTTGACGCTGCTG | 5.13 z-score | 

Sequence | binding signal [1] | binding signal [2]
GCCTAGCACAGAAAGAGGAAGTGACACTTGTGCTAGGTCTTGATTCGCTTGACGCTGCTG |  | 8.52 z-score
GCCTAGCACAGGAAGAGGAAGTGACAGATGTGCTAGGTCTTGATTCGCTTGACGCTGCTG | 6.27 z-score | 
GCCTAGCACTGAAAGAGGAAGTGTAACCAGTGCTAGGTCTTGATTCGCTTGACGCTGCTG |  | 7.2 z-score
GCCTAGCACACCAGGAGGAAGTGGTTGCAGTGCTAGGTCTTGATTCGCTTGACGCTGCTG | 4.06 z-score | 
GCCTAGCACCGAAAGAGGAAGTGCAACCAGTGCTAGGTCTTGATTCGCTTGACGCTGCTG |  | 7.64 z-score
GCCTAGCACGATAAGAGGAAGTGCTCTGTGTGCTAGGTCTTGATTCGCTTGACGCTGCTG | 6.52 z-score | 
GCCTAGCACTTTAAAGGGAAATGAAACTGGTGCTAGGTCTTGATTCGCTTGACGCTGCTG |  | 1.39 z-score
GCCTAGCACGAAAAGAGGAACAGCCTCTGGTGCTAGGTCTTGATTCGCTTGACGCTGCTG | 5.13 z-score | 
GCCTAGCACGAAAGGGGGAAGTGACTAAGGTGCTAGGTCTTGATTCGCTTGACGCTGCTG | 5.51 z-score | 
GCCTAGCACTCTCTGAGGAAGTGAAACTCGTGCTAGGTCTTGATTCGCTTGACGCTGCTG | 2.86 z-score | 
GCCTAGCACAGAAAGAGGAAGTGCTGAGGGTGCTAGGTCTTGATTCGCTTGACGCTGCTG |  | 7.75 z-score
GCCTAGCACAAAAAAAGGATATGAAAGTAGTGCTAGGTCTTGATTCGCTTGACGCTGCTG | 0.953 z-score | 
GCCTAGCACAAAAAGAGGAACTGAATGTCGTGCTAGGTCTTGATTCGCTTGACGCTGCTG |  | 7.27 z-score
GCCTAGCACGAAAGGAGGAAGTACTGTGGGTGCTAGGTCTTGATTCGCTTGACGCTGCTG |  | 6.78 z-score
GCCTAGCACAGAAAGAGGAAGTGGAAGAGGTGCTAGGTCTTGATTCGCTTGACGCTGCTG |  | 8.16 z-score
GCCTAGCACAGAAAGAGGAAGTGCCTCTTGTGCTAGGTCTTGATTCGCTTGACGCTGCTG |  | 8.4 z-score
GCCTAGCACAGAAAGAGGAAGAGCTGCCAGTGCTAGGTCTTGATTCGCTTGACGCTGCTG | 4.1 z-score | 
GCCTAGCACTCAAGGAGGAAGTGAGAGATGTGCTAGGTCTTGATTCGCTTGACGCTGCTG | 4.31 z-score | 
GCCTAGCACGTTTTGAGGAACTGAAACTCGTGCTAGGTCTTGATTCGCTTGACGCTGCTG | 4.5 z-score | 
GCCTAGCACCGAAAAGGGAAATACTGTGAGTGCTAGGTCTTGATTCGCTTGACGCTGCTG | 2.65 z-score | 
